Source: PubChem BioAssay (National Center for Advancing Translational Sciences (NCATS))
JMJD2A Tudor: JMJD2A Tudor domain (human) inhibition; AlphaScreen JMJD2A-Tudor / H3K4me3 peptide binding; Potency, µM (series often up to 114 µM), without a hit: at the highest dose activity change, negative = inhibition, usual class: inhibitors; hit rate 4.4% among 390,000; further: on the % scale 0 is the no-effect control and ±100 the full control effect; nearly all actives have a fitted effect of over 50% in size
BAZ2B block: inhibitors of human BAZ2B bromodomain; Q9UIF8; AlphaScreen BAZ2B-H3K14Ac peptide displacement; Potency, µM (highest dose often 114 µM), inactives show at the highest dose activity change, negative = inhibition, most hits filed as inhibitors; hit rate 4.4% among 360,000; AID 504333; further: on the % scale 0 is the no-effect control and ±100 the full control effect; nearly all actives have a fitted effect of over 60% in size
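In this displacement format the biotinylated H3(5-23) peptide acetylated at Lys14 serves as ligand at 50 nM, with BAZ2B at 50 nM in PBS pH 7.4 containing 0.01% Tween-20. Donor and acceptor beads are 10 ug/mL final.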
G9a block: G9a (human) methyltransferase inhibition. G9a H3K9 monomethylation, AlphaScreen, 2 h. hit rate 8.8% among 350,000. Q96KQ7. AID 504332. Potency, µM (highest dose often 102 µM), inactives show at the top dose activity, negative = inhibition, usual class: inhibitors; further: on the % scale 0 is the no-effect control and ±100 the full control effect; nearly all actives have a fitted effect of over 75% in size
Target sequence (Q96KQ7 913-1193 limits assumed): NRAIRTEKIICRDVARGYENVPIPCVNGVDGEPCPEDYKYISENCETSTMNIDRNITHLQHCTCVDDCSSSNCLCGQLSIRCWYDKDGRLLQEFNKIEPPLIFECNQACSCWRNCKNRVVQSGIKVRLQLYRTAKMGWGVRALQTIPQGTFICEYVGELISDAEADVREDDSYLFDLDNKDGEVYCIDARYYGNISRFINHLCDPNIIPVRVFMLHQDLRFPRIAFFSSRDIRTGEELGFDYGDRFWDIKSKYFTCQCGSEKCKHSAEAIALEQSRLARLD
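G9a (20 nM) was preincubated 15 min with compound, then reacted 2 h at room temperature with 500 nM biotin-H3K9 peptide and 20 µM SAM. Monomethyl-H3K9 detected by AlphaScreen using anti-H3K9me1 antibody.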
HP1b chromo inh: inhibitors of HP1-beta chromodomain binding to methylated histone tails. AlphaScreen HP1-beta / biotin-H3K9me3 peptide binding. Potency, µM (titrated, usually from 114 µM), inactives show top-dose activity change, negative = inhibition, usual class: inhibitors. hit rate 0.56% among 390,000; further: nearly all actives have a fitted effect of over 70% in size
Target sequence (P83916 whole entry, looked up): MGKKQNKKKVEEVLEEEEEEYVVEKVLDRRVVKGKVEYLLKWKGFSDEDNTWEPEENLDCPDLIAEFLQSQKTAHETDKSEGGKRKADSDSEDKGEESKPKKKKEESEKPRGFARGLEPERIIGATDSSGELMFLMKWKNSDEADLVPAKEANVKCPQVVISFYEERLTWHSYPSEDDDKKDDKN
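Compound inhibition of the preformed complex between 50 nM HP1-beta and 50 nM biotinylated H3K9me3 peptide was read by AlphaScreen. Buffer was PBS pH 7.4 with 0.01% Tween-20. Incubations ran 30 min at room temperature, with 10 ug/mL donor/acceptor beads.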
Sfp PPTase inh: blocks B. subtilis Sfp PPTase activity; Q9F4F7; Biochemical Sfp PPTase activity, qHTS; Potency, µM, for the others: largest response in the series, negative = inhibition, actives largely listed as inhibitors; hit rate 3.5% among 310,000; AID 1490;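 further: the enzyme is Sfp with the accession as filed and its product quenches rhodamine fluorescence; 0% = enzyme reaction without inhibitor and -100% = no enzyme wells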
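Step 1, compound plus 15 nM Sfp-PPTase, 15 min, room temperature. Step 2, add rhodamine-CoA (5 uM) and BHQ-2-YbbR (12.5 uM). Step 3, read 525/598 nm fluorescence at 0 and 30 min.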
* = called active by the depositor; ? = inconclusive; . = no result given; ! = not confirmed by another sample; [ ] = dose if it differs, or a comment. Sampled rows, rich in hits. Any-hit rate of the full collection: about 12%. The call rests on the fitted dose curve; in most records, active means well fitted curve in the direction sought with a large enough effect; inconclusive means small, poorly fitted or top-dose-only effect, or another doubt; inactive means no such curve, though single readings can be large; an effect the other way counts as inactive or inconclusive. Potency means the concentration at half of the fitted maximal effect.

SMILES | JMJD2A Tudor | BAZ2B block | G9a block | HP1b chromo inh | Sfp PPTase inh
FC(F)(F)c1cc(CCN2CCNC[C@H]2Cc2cccc3ccccc23)cc(C(F)(F)F)c1 | ? | 50µM* | ? | -11% | .
CCN(C(=O)CSc1nnc(-c2ccc(OC)cc2)n1N)c1c(N)n(Cc2ccccc2)c(=O)[nH]c1=O | -12% | . | . | 24% | .
CC(/C=C/c1ccccc1)=N\NC(=O)Cn1nc(C)cc1C | -19% | -9% | 11%[59 µM] | 12% | -8%
COc1ccc(Oc2ccc(/C=C/C(=O)c3ccc(O)cc3)cc2[N+](=O)[O-])cc1 | ? | ? | 40µM* | -24% | -3%
C(=N\Nc1nc2ccccc2[nH]1)/c1cccc2cccnc12 | 14µM* | 7.1µM* | . | 10% | -8%
O=C(CSc1nccn1-c1ccccc1)c1ccc(Cl)cc1 | -26% | ? | . | -38% | -15%
CCc1ccc(OCC(=O)NC(=S)Nc2cccc(CO)c2)c(Br)c1 | -13% | -11% | -46%[12.7 µM] | 24% | 25µM*
CC1Cn2c(nnc2-c2ccccc2O)S1 (centres undefined) | ? | ? | 8.9µM* | 33% | -4%
Clc1ccc(OCCn2ccnc2)cc1Cl | 5.6µM* | 50µM* | . | ? | -24%
O=C(NC(=S)NCc1ccccc1)c1cccnc1 | -6% | -20% | 9% | 42% | 3%
O=C(NCc1cccc2ccccc12)[C@H]1C[C@@H]1[C@H](NP(=O)(c1ccccc1)c1ccccc1)c1ccccc1 | . | . | . | . | 21%
c1csc(-c2nc(N3CCOCC3)c3ccccc3n2)c1 | 10% | 17% | 11%[59 µM] | 32% | 6%
C=C(C)C(=O)N1CC2(CC(c3cccc(NC(=O)/C=C\C)c3)=NO2)C[C@H]1C(N)=O (some centres undefined) | 6% | 8% | 14%[59 µM] | 40% | 18%
CCOc1cc(N2CCOCC2)c(OCC)cc1NC(=O)c1cc(C)cc(C)c1 | -25% | -34% | ? | -9% | -28%
COc1cc2c(cc1OC)[C@@H](Cc1ccc(OCCC#N)cc1)N(C)CC2 | -2% | 5% | 35µM* | 7% | 13%
CCCCC1C2=C(CCCC2=O)OC2=C1C(=O)CCC2 | 8% | -3% | 3% | 32% | 17%
CC(C)OC(=O)CSc1nc2ncccc2[nH]1 | -3% | 3% | 9% | 46% | 0%
CCCCC1=CC2=CC(=O)C(C)(OC(=O)CC)C(=O)C2=CN1CCCCO (centres undefined) | -12% | -23% | 8%[59 µM] | 12% | 22%
Cc1c(C)n(CC(O)CNCCO)c2ccccc12 (centres undefined) | 13µM* | 45µM* | 8.9µM* | ? | 10%
CC(=O)N1CCSc2ccc(S(=O)(=O)NCCc3ccc(C)cc3)cc21 | -5% | -17% | 8%[0.501 µM] | 9% | 0%
O=C(Cn1cncn1)N/N=C/c1ccccc1O | 56µM* | 79µM* | . | 45% | 18%
CCOc1ccc(NC(=O)Cn2nnc(-c3ccccc3NC(=O)c3cccs3)n2)cc1 | 56µM* | -28% | -14% | -5% | ?
COc1ccc(C(=O)C[N+]2(C)CCOCC2)cc1 | 22µM* | ? | 13µM* | 26% | -7%
CC(=O)NN1C(=O)/C(=C\c2ccc(Cl)cc2)SC1=S | -6% | -2% | . | 16% | 4%
O=C(NC1CCCCC1)c1cc([N+](=O)[O-])[nH]n1 | ? | -3% | -28% | 18% | -19%
SMILES | JMJD2A Tudor | BAZ2B block | G9a block | HP1b chromo inh | Sfp PPTase inh
CC(NS(=O)(=O)c1ccc([N+](=O)[O-])cc1)C(c1cccs1)N1CCOCC1 (centres undefined) | -28% | . | -28% | -7% | 9%
O=C(CN1CCOCC1)Nc1cccc(C(=O)Nc2cccc(C(F)(F)F)c2)c1 | -4% | 13% | -24% | 44% | 1%
CN(C(=O)CO/N=C/c1ccc(OC(F)F)cc1)C1CCS(=O)(=O)C1 (centres undefined) | 3% | 6% | -9% | 1% | 7%
CCOC(=O)C1CCN(C(=O)/C=C/c2ccccc2OC)CC1 | -13% | -2% | 2%[59 µM] | 10% | 15%
CC(=O)Nc1cc(Br)ccc1O | -7% | -11% | 33%[0.501 µM] | 14% | -20%
Cc1nc(N)sc1C(=O)N/N=C/c1ccco1 | -3% | 0% | 7%[59 µM] | 33% | -1%
O=C(N/N=C/c1cccc2nccnc12)c1ccncc1 | 56µM* | 18µM* | 17% | 37% | ?
O=C1c2cccc3cccc(c23)C(=O)N1c1nccs1 | 3% | 5% | ? | 37% | -2%
CCN1C(=O)/C(=C/C=C2\C=CN(CC)c3ccccc32)SC1=S | ? | 2µM* | 8.9µM* | 3.5µM* | 45µM*
CC(C)OP(=O)(c1ccc(N(C)C)cc1)C(O)c1ccc(N(C)C)cc1 (centres undefined) | 4.5µM* | -12% | 16%[0.501 µM] | 11% | 10%
O=C1NC(=S)N/C1=C/c1cc([N+](=O)[O-])ccc1N1CCOCC1 | -33% | 11% | ? | -13% | -5%
C/C(=N\Nc1ccc(Cl)c(C(=O)O)c1)c1cc2ccccc2o1 | -28% | ? | 28µM* | 12% | -14%
Cn1c(/C(C#N)=C/c2cccc(O)c2)nc2ccccc21 | 22µM* | -19% | -24% | ? | 14%
Cc1[nH][nH]c(=O)c1C(c1ccc(-c2ccc(F)cc2)o1)c1c(C)[nH][nH]c1=O | ? | ? | 25µM* | 2% | ?
CN(C)c1ccc(/C=C2\SC(=S)N(Nc3ncc(C(F)(F)F)cc3Cl)C2=O)cc1 | -33% | ? | ? | -5% | 50µM*
COC(=O)Cc1cc(=O)n2[nH]cnc2n1 | -11% | 79µM* | -33%[0.501 µM] | 13% | -9%
Cc1cc(=O)oc2cc(OCC(=O)N3CCOCC3)ccc12 | 79µM* | -5% | 7.1µM* | -42% | 32µM*
COc1ccc(CNc2nc(=S)[nH]c3cc(OC)c(OC)cc23)cc1 | ? | ? | 10µM* | 28% | -15%
COc1ccc(/C=C(/C#N)C(=O)Nc2cccc([N+](=O)[O-])c2)cc1C(=O)O | -25% | ? | 45µM* | -18% | 14%
O=C1CN(C(=O)C2CC2)c2ccccc2N1 | -29% | -3% | ? | 7% | 19%
CCOc1ccccc1NC(=S)Nn1cnnc1 | 50µM* | ? | 1.8µM* | ? | 7.1µM*
O=C(CSc1nc2ccccc2[nH]1)Nc1c(F)c(F)c(F)c(F)c1F | -10% | 9% | -9% | 24% | -11%
CNc1nccc(-c2ccc(F)cc2)c1C#N | 3% | -30% | 0% | 48% | 0%
Cc1ccc(S(=O)(=O)N(C)C)cc1NC(=S)NCCc1ccccn1 | -17% | -17% | -12% | 78% | ?
OC(CNCc1ccccc1)Cn1ccc2ccccc21 (centres undefined) | 22µM* | ? | ? | ? | -7%
N#C/C(=C(/O)c1ccc([N+](=O)[O-])cc1)c1nnc2n1CCCCC2 | 28µM* | ? | 50µM* | 22% | -8%
